Reference: the supplement of paper PMC8728848
The full list was thinned out, with the strongest signals kept by preference.

Experiments:
Test in all cases: glycan array binding signal (z-score within array); higher = stronger binding
Conditions in all cases: glycan notation: IUPAC condensed, linker removed
Fuc(a1-2)Gal(b1-3)GlcNAc = target: Fuc(a1-2)Gal(b1-3)GlcNAc
Summary of the method: (§1)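 Arrays were curated from the Consortium for Functional Glycomics database, 3228 in total, and kept only where the protein sequence was available. Binding is expressed as a within-array Z-score. This score was averaged across arrays of the same protein sequence at different concentrations or buffers and across linkers, and negative values can be read as non-binding.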

[1] = target: Fuc(a1-2)Gal(b1-3)GlcNAc(b1-2)Man(a1-3)[Fuc(a1-2)Gal(b1-3)GlcNAc(b1-2)Man(a1-6)]Man(b1-4)GlcNAc(b1-4)[Fuc(a1-6)]GlcNAc
Summary of the method: as §1

[2] = target: Fuc(a1-2)Gal(b1-4)GlcNAc(b1-2)[Fuc(a1-2)Gal(b1-4)GlcNAc(b1-4)]Man(a1-3)[Fuc(a1-2)Gal(b1-4)GlcNAc(b1-2)Man(a1-6)]Man(b1-4)GlcNAc(b1-4)GlcNAc
Summary of the method: as §1

[3] = target: Fuc(a1-2)Gal(b1-4)[Fuc(a1-3)]GlcNAc(b1-2)Man(a1-3)[Fuc(a1-2)Gal(b1-4)[Fuc(a1-3)]GlcNAc(b1-2)Man(a1-6)]Man(b1-4)GlcNAc(b1-4)GlcNAc
Summary of the method: as §1

[4] = target: Fuc(a1-2)Gal(b1-4)[Fuc(a1-3)]GlcNAc(b1-3)GalNAc
Summary of the method: as §1

[5] = target: Fuc(a1-2)Gal6S(b1-3)GlcNAc
Summary of the method: as §1

Fuc(a1-2)[Gal(a1-3)]Gal = target: Fuc(a1-2)[Gal(a1-3)]Gal
Summary of the method: as §1

[6] = target: Fuc(a1-2)[GalNAc(a1-3)]Gal(b1-4)GlcNAc
Summary of the method: as §1

[7] = target: Fuc(a1-2)[GalNAc(a1-3)]Gal(b1-4)GlcNAc(b1-3)GalNAc
Summary of the method: as §1

[8] = target: Fuc(a1-2)[GalNAc(a1-3)]Gal(b1-4)[Fuc(a1-3)]GlcNAc(b1-3)GalNAc
Summary of the method: as §1

[9] = target: Gal(a1-3)Gal(b1-3)GlcNAc(b1-2)Man(a1-3)[Gal(a1-3)Gal(b1-3)GlcNAc(b1-2)Man(a1-6)]Man(b1-4)GlcNAc(b1-4)GlcNAc
Summary of the method: as §1

[10] = target: Gal(a1-3)Gal(b1-3)[Fuc(a1-4)]GlcNAc(b1-2)Man(a1-3)[Gal(a1-3)Gal(b1-3)[Fuc(a1-4)]GlcNAc(b1-2)Man(a1-6)]Man(b1-4)GlcNAc(b1-4)GlcNAc
Summary of the method: as §1

Gal(a1-4)Gal(b1-4)Glc = target: Gal(a1-4)Gal(b1-4)Glc
Summary of the method: as §1

Gal(a1-6)Glc = target: Gal(a1-6)Glc
Summary of the method: as §1

[11] = target: Gal(b1-3)GlcNAc(a1-6)Gal(b1-4)GlcNAc
Summary of the method: as §1

[12] = target: Gal(b1-4)GlcNAc(b1-2)Man(a1-6)Man(b1-4)GlcNAc(b1-4)GlcNAc
Summary of the method: as §1

[13] = target: Gal(b1-4)GlcNAc(b1-2)[Gal(b1-4)GlcNAc(b1-4)]Man(a1-3)[GlcNAc(b1-4)][Gal(b1-4)GlcNAc(b1-2)[Gal(b1-4)GlcNAc(b1-6)]Man(a1-6)]Man(b1-4)GlcNAc(b1-4)GlcNAc
Summary of the method: as §1

[14] = target: Gal(b1-4)GlcNAc(b1-2)[Gal(b1-4)GlcNAc(b1-6)]Man(a1-6)[Gal(b1-4)GlcNAc(b1-2)Man(a1-3)]Man(b1-4)GlcNAc(b1-4)[Fuc(a1-6)]GlcNAc
Summary of the method: as §1

Gal3S(b1-3)GlcNAc = target: Gal3S(b1-3)GlcNAc
Summary of the method: as §1

GalNAc(b1-3)GalNAc = target: GalNAc(b1-3)GalNAc
Summary of the method: as §1

GalNAc4S6S(b1-4)GlcNAc = target: GalNAc4S6S(b1-4)GlcNAc
Summary of the method: as §1

[15] = target: GlcNAc(a1-4)Gal(b1-4)GlcNAc(b1-3)Gal(b1-4)Glc
Summary of the method: as §1

[16] = target: GlcNAc(a1-4)Gal(b1-4)GlcNAc(b1-3)Gal(b1-4)GlcNAc(b1-3)Gal(b1-4)GlcNAc
Summary of the method: as §1

[17] = target: GlcNAc(a1-4)Gal(b1-4)GlcNAc(b1-3)Gal(b1-4)[Fuc(a1-3)]GlcNAc(b1-3)Gal(b1-4)[Fuc(a1-3)]GlcNAc
Summary of the method: as §1

GlcNAc(b1-3)Man = target: GlcNAc(b1-3)Man
Summary of the method: as §1

[18] = target: GlcNAc(b1-3)[GlcNAc(b1-6)]GalNAc
Summary of the method: as §1

[19] = target: Man(a1-2)Man(a1-3)[Man(a1-2)Man(a1-6)]Man(a1-6)[Man(a1-2)Man(a1-2)Man(a1-3)]Man(b1-4)GlcNAc(b1-4)GlcNAc
Summary of the method: as §1

Man(a1-3)[Man(a1-6)]Man = target: Man(a1-3)[Man(a1-6)]Man
Summary of the method: as §1

[20] = target: Man(a1-3)[Man(a1-6)]Man(a1-6)[Man(a1-3)]Man
Summary of the method: as §1

[21] = target: Neu5Ac(a2-3)Gal(b1-3)[Fuc(a1-4)]GlcNAc
Summary of the method: as §1

[22] = target: Neu5Ac(a2-3)Gal(b1-3)[Fuc(a1-4)]GlcNAc(b1-3)Gal(b1-3)[Fuc(a1-4)]GlcNAc
Summary of the method: as §1

[23] = target: Neu5Ac(a2-3)Gal(b1-4)GlcNAc(b1-2)[Neu5Ac(a2-3)Gal(b1-4)GlcNAc(b1-6)]Man(a1-6)[Neu5Ac(a2-3)Gal(b1-4)GlcNAc(b1-2)Man(a1-3)]Man(b1-4)GlcNAc(b1-4)GlcNAc
Summary of the method: as §1

[24] = target: Neu5Ac(a2-3)Gal(b1-4)GlcNAc(b1-3)Gal(b1-4)[Fuc(a1-3)]GlcNAc
Summary of the method: as §1

[25] = target: Neu5Ac(a2-3)Gal(b1-4)GlcNAc(b1-3)GalNAc
Summary of the method: as §1

[26] = target: Neu5Ac(a2-3)Gal(b1-4)GlcNAc(b1-6)GalNAc
Summary of the method: as §1

[27] = target: Neu5Ac(a2-3)Gal(b1-4)GlcNAc6S
Summary of the method: as §1

[28] = target: Neu5Ac(a2-3)Gal(b1-4)[Fuc(a1-3)]GlcNAc
Summary of the method: as §1

[29] = target: Neu5Ac(a2-3)Gal(b1-4)[Fuc(a1-3)]GlcNAc(b1-3)GalNAc
Summary of the method: as §1

[30] = target: Neu5Ac(a2-6)Gal(b1-4)GlcNAc
Summary of the method: as §1

[31] = target: Neu5Ac(a2-6)Gal(b1-4)GlcNAc(b1-3)Gal(b1-3)GlcNAc
Summary of the method: as §1

[32] = target: Neu5Ac(a2-6)Gal(b1-4)GlcNAc(b1-6)[Gal(b1-3)GlcNAc(b1-3)]Gal(b1-4)Glc
Summary of the method: as §1

[33] = target: Neu5Ac(a2-6)GalNAc(b1-4)GlcNAc
Summary of the method: as §1

[34] = target: Neu5Ac9Ac(a2-3)Gal(b1-4)GlcNAc
Summary of the method: as §1

B1: ArathEULS3 (Arabidopsis thaliana), Q945P1 (protein)
chain: MEHHHQHHRHHQRDDGEDDRQSFGVPPPHVDAPPQPHGLYQSQPHFDPYAPTPQAPAPYRSETQFEPHAPPPYRSEPYFETPAPPPSFGHVSHVGHQSPNESYPPEHHRYGGYQQPSNSLLESHGDHSGVTHVAHHSSNQPQSSSGVYHKPDENRLPDNLAGLAGRATVKVYSKAEPNYNLTIRDGKVILAPADPSDEAQHWYKDEKYSTKVKDADGHPCFALVNKATGEAMKHSVGATHPVHLIRYVPDKLDESVLWTESKDFGDGYRTIRMVNNTRLNVDAYHGDSKSGGVRDGTTIVLWDWNKGDNQLWKIFPFILEQKLISEEDLNSAVDHHHHHH
glycan array binding signal (z-score) (Fuc(a1-2)Gal(b1-3)GlcNAc): -0.25 | glycan array binding signal (z-score) [1]: 0.265 | glycan array binding signal (z-score) [2]: 0.36 | glycan array binding signal (z-score) [3]: 1.64 | glycan array binding signal (z-score) [4]: 11.8 | glycan array binding signal (z-score) [5]: -0.322 | glycan array binding signal (z-score) (Fuc(a1-2)[Gal(a1-3)]Gal): -0.303 | glycan array binding signal (z-score) [6]: -0.305 | glycan array binding signal (z-score) [7]: -0.012 | glycan array binding signal (z-score) [8]: 7.35 | glycan array binding signal (z-score) [9]: 4.38 | glycan array binding signal (z-score) [10]: 0.898 | glycan array binding signal (z-score) (Gal(a1-4)Gal(b1-4)Glc): -0.332 | glycan array binding signal (z-score) (Gal(a1-6)Glc): -0.342 | glycan array binding signal (z-score) [11]: -0.235 | glycan array binding signal (z-score) [12]: 2.12 | glycan array binding signal (z-score) [13]: 5.54 | glycan array binding signal (z-score) [14]: -0.026 | glycan array binding signal (z-score) (Gal3S(b1-3)GlcNAc): -0.279 | glycan array binding signal (z-score) (GalNAc(b1-3)GalNAc): 0.511 | glycan array binding signal (z-score) (GalNAc4S6S(b1-4)GlcNAc): -0.105 | glycan array binding signal (z-score) [15]: -0.112 | glycan array binding signal (z-score) [16]: -0.273 | glycan array binding signal (z-score) [17]: 3.11 | glycan array binding signal (z-score) (GlcNAc(b1-3)Man): -0.164 | glycan array binding signal (z-score) [18]: -0.203 | glycan array binding signal (z-score) [19]: -0.229 | glycan array binding signal (z-score) (Man(a1-3)[Man(a1-6)]Man): -0.26 | glycan array binding signal (z-score) [20]: -0.266 | glycan array binding signal (z-score) [21]: -0.211 | glycan array binding signal (z-score) [22]: -0.244 | glycan array binding signal (z-score) [23]: 1.98 | glycan array binding signal (z-score) [24]: -0.229 | glycan array binding signal (z-score) [25]: -0.326 | glycan array binding signal (z-score) [26]: -0.302 | glycan array binding signal (z-score) [27]: -0.173 | glycan array binding signal (z-score) [28]: 1.79 | glycan array binding signal (z-score) [29]: 2 | glycan array binding signal (z-score) [30]: 0.011 | glycan array binding signal (z-score) [31]: -0.157 | glycan array binding signal (z-score) [32]: -0.239 | glycan array binding signal (z-score) [33]: -0.302 | glycan array binding signal (z-score) [34]: -0.232
